Results reported in PubChem BioAssay (EPA / NIEHS).
Values joined by “and” are separate entries in the source; they are usually repeats but may differ in a detail not shown here. Identical values can stand only once. Some structures have more than one record in an assay (separate samples or runs), and their calls can disagree. Active and inactive are the calls of the source. The calls were made as follows: active = hit-call score of the fitted dose curve at least 0.9, where 1 is the maximum; inactive = score below 0.9.

Assay: ATG_SREBP_CIS: Attagene CIS-FACTORIAL HepG2 Assay for human Sterol Regulatory Element Binding (SREBP) (AID 2282962)
Details: HepG2 Attagene cis-factorial SREBP reporter, mRNA; actives raise or lower the signal
Experimental: ATG_CIS is a cell-based, multiplexed-readout assay that uses HepG2, a human liver cell line, with measurements taken at 24 hours after chemical dosing in a 24-well plate.ATG_SREBP_CIS is one of 52 assay component(s) measured or calculated from the ATG_CIS assay. It is designed to make measurements of mRNA induction, a form of inducible reporter, as detected with fluorescence intensity signals by Reverse transcription polymerase chain reaction (RT-PCR) and Capillary electrophoresis technology.Data from the assay component ATG_SREBP_CIS was analyzed into 1 assay endpoint. This assay endpoint, ATG_SREBP_CIS, was analyzed with bidirectional fitting relative to DMSO as the negative control and baseline of activity. Using a type of inducible reporter, measures of mRNA for gain or loss-of-signal activity can be used to understand the reporter gene at the transcription factor-level as they relate to the gene SREBF1. Furthermore, this assay endpoint can be referred to as a primary readout, because this assay has produced multiple assay endpoints where this one serves a reporter gene function. To generalize the intended target to other relatable targets, this assay endpoint is annotated to the dna binding intended target family, where the subfamily is basic helix-loop-helix leucine zipper.
Human liver HepG2 cells are transiently transfected with multiple reporter transcription units (MRTUs) in 6-well plates using FuGene 6 reagent (Roche; 3 ml FuGene/1 mg DNA). The MRTU constructs are regulated by a cis-regulating element (promoter). […] A major difference between the CIS and TRANS system is that in CIS activities of endogenous TFs are measured, whereas the TRANS assay evaluates changes in activities of exogenous, chimeric NR-Gal4 proteins. […] At the end of 24 hour incubation, total RNA was isolated using TriZol reagent (Invitrogen). The isolated RNA is then reverse-transcribed using oligo(dT) primer and Mo-MLV reverse transcriptase (Invitrogen) with DNAse I (Ambion) treatment for 30 min. The one-tenth of the produced cDNA was amplified by PCR using Taq DNA polymerase (Invitrogen) and two reporter sequence-specific primers. The PCR products were fluorescently labeled by primer extension with 6-arboxyfluorescein (6-FAM) 5'-labeled reporter sequence-specific primer (2 min at 95 C, 20 s at 68 C and 10 min at 72 C) and these products were digested with 5U of HpaI (New England Biolabs) for 2h at 37 C. The fragments were purified using Qiaquick PCR columns (Qiagen), analyzed on an ABI 3130xL genetic analyzer (Applied Biosystems) with peak positions identified by using a set of X-rhodamine (ROX)-labeled MapMarker1000 molecular weight standards (BioVentures). The raw capillary electrophoresis data was processed using Attagraph software (Attagene).

SMILES	outcome	AC50
CC(=O)OC(C)(C)C1CC=C(C)CC1 (stereo not given)	inactive	–
CCCCOCC(C)OCC(C)O (stereo not given)	inactive	–
O=c1cc(-c2ccc(O)cc2)oc2cc(O)cc(O)c12	inactive	–
CCCOC(=O)CC	inactive	–
Cc1cc(N)n(-c2ccccc2)n1	inactive	–
CCCCOCCOCCOCCO	inactive	–
CCOc1ccc(NC(C)=O)cc1	inactive	–
C=CCCCCCCCCC(=O)OCC	inactive	–
CCNC(=S)NCC	inactive	–
CC(C)(O)C(=O)c1ccc(OCCO)cc1	inactive	–
N=C1N=C(N)c2ccccc21	inactive	–
CCCCCCCCCC(=O)OCC	inactive	–
[Cu+]	inactive	–
C=CC(C)(CCC=C(C)C)OC(=O)CC (stereo not given)	inactive	–
C[C@H](CCC(=O)O)[C@H]1CC[C@H]2[C@@H]3CC[C@@H]4C[C@H](O)CC[C@]4(C)[C@H]3CC[C@]12C	inactive	–
COc1ccccc1O	inactive	–
CCCCCCCCOC(=O)c1ccc(O)cc1	inactive	–
CCO[Si](CCC#N)(OCC)OCC	inactive	–
CCCCOCCOCCO	inactive	–

SMILES	outcome	AC50
[O-]/[N+](=N\O)c1ccccc1	inactive	–
CCC(C)(C)C1CCC(=O)CC1	inactive	–
CCCCCCCCCCCCCC(=O)OCC	inactive	–
CC(C)OB(OC(C)C)OC(C)C	inactive	–
CC1COC(=O)O1 (stereo not given)	inactive	–
CC(C)(C)c1ccc(S)cc1	inactive	–
C#C[C@]1(O)CC[C@H]2[C@@H]3CCc4cc(O)ccc4[C@H]3CC[C@@]21C	inactive	–
C1CCCNCC1	inactive	–
CC(CCO)CC(C)(C)C (stereo not given)	inactive	–
CCOC(=O)CC1(C)OCC(C)O1 (stereo not given)	inactive	–
c1coc(CNc2ncnc3nc[nH]c23)c1	inactive	–
CCCCCCCCCCOC(=O)c1ccccc1C(=O)OCCCCCCCC	inactive	–
CC/C(=C(\c1ccccc1)c1ccc(OCCN(C)C)cc1)c1ccccc1	inactive	5.24 µM (active) and 3.71 µM (active)
COC(=O)c1ccc(C(=O)OC)cc1	inactive	–
CNC(=C[N+](=O)[O-])NCCSCc1ccc(CN(C)C)o1	inactive	–
O=C(c1ccc(OCCN2CCCCC2)cc1)c1c(-c2ccc(O)cc2)sc2cc(O)ccc12	inactive	6.38 µM (active) and 2.85 µM (active) and 2.92 µM (active)
CCCCC1CCCCC(=O)O1 (stereo not given)	inactive	–
CCc1cccc(O)c1	inactive	–
CC(C)(C)c1cccc(O)c1	inactive	–
